Where “and” joins values, the source holds several entries; their conditions need not be identical. Equal entries are not always repeated. Results filed as inconclusive are left out. Entries that show only a call come without a potency. More than one record can exist for a structure, and the calls need not agree. Calls of active or inactive are those of the source. Unless noted, calls come from the whole dose curve; as a rule, active = well fitted curve in the direction sought with a large enough effect in the repeat runs; inconclusive = weak or mixed curves; inactive = no such curve, though single readings can be large; an effect the other way counts as inactive or inconclusive.
Tests used:
[1] = qHTS assay to identify aromatase inhibitors - cell viability counter screen (AID 743084);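 note: cells stimulated with testosterone during compound exposure; nearly all actives have a fitted effect of over 55% in size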
[2] = biological target: Aryl hydrocarbon receptor (Homo sapiens) (UniProt P35869); assay: qHTS assay to identify small molecule that activate the aryl hydrocarbon receptor (AhR) signaling pathway (AID 743085); note: nearly all actives have a fitted effect of over 15% in size; note: potency is the fitted concentration of half-maximal effect;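 for activation: HG2L7.5c1 human HepG2 liver cells with stably integrated DRE-driven firefly reporter; series mostly up to about 70 µM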
Aryl hydrocarbon receptor (Homo sapiens), sequence (P35869 whole entry, looked up): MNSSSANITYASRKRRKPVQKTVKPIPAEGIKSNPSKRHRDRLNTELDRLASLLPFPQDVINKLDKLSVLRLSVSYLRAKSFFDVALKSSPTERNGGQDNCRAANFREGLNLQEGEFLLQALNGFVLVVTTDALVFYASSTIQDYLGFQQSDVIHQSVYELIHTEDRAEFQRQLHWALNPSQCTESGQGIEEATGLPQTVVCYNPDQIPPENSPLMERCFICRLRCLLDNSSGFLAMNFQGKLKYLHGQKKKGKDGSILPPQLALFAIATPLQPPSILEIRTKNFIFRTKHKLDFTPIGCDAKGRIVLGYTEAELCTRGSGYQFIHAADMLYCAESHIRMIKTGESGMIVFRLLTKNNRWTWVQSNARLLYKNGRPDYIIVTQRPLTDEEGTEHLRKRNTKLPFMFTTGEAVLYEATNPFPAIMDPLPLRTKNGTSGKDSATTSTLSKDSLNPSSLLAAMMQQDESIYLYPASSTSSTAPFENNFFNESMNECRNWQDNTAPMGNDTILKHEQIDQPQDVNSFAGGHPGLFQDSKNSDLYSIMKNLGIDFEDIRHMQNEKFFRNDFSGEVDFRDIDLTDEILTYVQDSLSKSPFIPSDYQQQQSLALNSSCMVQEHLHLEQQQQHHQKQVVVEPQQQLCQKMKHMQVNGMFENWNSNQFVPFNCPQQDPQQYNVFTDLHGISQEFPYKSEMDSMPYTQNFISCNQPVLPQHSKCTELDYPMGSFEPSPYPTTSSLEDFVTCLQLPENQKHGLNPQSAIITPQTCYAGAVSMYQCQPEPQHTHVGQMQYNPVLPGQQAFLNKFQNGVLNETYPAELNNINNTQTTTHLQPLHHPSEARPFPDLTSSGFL
Method in brief: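 HepG2 cells (HG2L7.5c1) stably carrying a firefly luciferase reporter driven by 20 dioxin responsive elements were exposed to compound for 24 h at 37C after a 5 h settling period; luminescence rise (ONE-Glo) indicated activation.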

[3] = qHTS assay to identify small molecule that activate the aryl hydrocarbon receptor (AhR) signaling pathway - cell viability counter screen (AID 743086); note: nearly all actives have a fitted effect of over 45% in size; note: potency is the fitted concentration of half-maximal effect
Method in brief: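 Cytotoxicity counter screen: CellTiter-Fluor signal (30 min, 37 C) in 4000 HepG2 cells/well carrying the DRE-luciferase reporter, following 24 h compound exposure at 37 C.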

[4] = biological target: Peroxisome proliferator-activated receptor gamma (Homo sapiens) (UniProt P37231); assay: qHTS assay to identify small molecule agonists of the peroxisome proliferator-activated receptor gamma (PPARg) signaling pathway (AID 743094; active = well fitted activation curve with a large enough effect in the signal ratio in the repeat runs, not every such curve was filed as active; the % refers to the signal ratio)
Peroxisome proliferator-activated receptor gamma (Homo sapiens), sequence (P37231 whole entry, looked up): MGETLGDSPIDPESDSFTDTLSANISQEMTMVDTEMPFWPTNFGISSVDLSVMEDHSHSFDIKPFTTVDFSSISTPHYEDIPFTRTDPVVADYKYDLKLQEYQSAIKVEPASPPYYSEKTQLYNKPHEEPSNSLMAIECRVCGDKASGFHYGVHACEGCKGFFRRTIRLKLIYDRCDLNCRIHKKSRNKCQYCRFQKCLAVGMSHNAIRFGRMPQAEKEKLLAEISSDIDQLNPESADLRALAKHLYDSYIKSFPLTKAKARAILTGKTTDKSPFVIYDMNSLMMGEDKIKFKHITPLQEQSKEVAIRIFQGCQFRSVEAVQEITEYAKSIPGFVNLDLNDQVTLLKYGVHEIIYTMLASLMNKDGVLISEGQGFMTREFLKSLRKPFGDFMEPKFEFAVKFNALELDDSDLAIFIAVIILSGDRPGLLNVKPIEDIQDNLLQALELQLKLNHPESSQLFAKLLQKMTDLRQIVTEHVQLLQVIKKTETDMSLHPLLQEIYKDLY
Method in brief: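 GeneBLAzer PPARg UAS-bla HEK293H cells carrying a stably integrated beta-lactamase reporter were pre-incubated 5 h at 37C, then exposed to compounds in DMSO for 17 h at 37C; LiveBLAzer B/G FRET substrate was added for 1 h at room temperature and fluorescence read.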

[5] = biological target: Peroxisome proliferator-activated receptor gamma (Homo sapiens) (UniProt P37231); assay: qHTS assay to identify small molecule antagonists of the peroxisome proliferator-activated receptor gamma (PPARg) signaling pathway (AID 743191; calls by dose curve; note: series mostly up to about 63 µM; nearly all actives have a fitted effect of over 30% in size)
Method in brief: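 Beta-lactamase reporter under UAS control in HEK293H PPARg-bla cells; compound treatment 17 h at 37C. Read-out: fluorescence intensity after 1 h room-temperature incubation with LiveBLAzer B/G FRET substrate.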

[6] = qHTS assay to identify small molecule antagonists of the peroxisome proliferator-activated receptor gamma (PPARg) signaling pathway - cell viability counter screen (AID 743194); note: nearly all actives have a fitted effect of over 55% in size
Method in brief: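 Viability was measured as CellTiter-Glo luminescence in GeneBLAzer PPARg UAS-bla HEK293H cells. These cells had been exposed 17 h at 37 C to compounds together with rosiglitazone at 50 nM final, with the beta-lactamase readout taken in the same wells.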

[7] = qHTS assay for small molecule agonists of the antioxidant response element (ARE) signaling pathway (AID 743202; active = well fitted activation curve with a large enough effect in the signal ratio in the repeat runs, not every such curve was filed as active; the % refers to the signal ratio; note: potency is the fitted concentration of half-maximal effect)
Method in brief: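 An ARE-responsive beta-lactamase gene stably integrated in HepG2 cells serves as reporter. After 5 h plating and 16 h compound incubation at 37 C, fluorescence of the B/G FRET substrate was measured.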

[8] = qHTS assay for small molecule agonists of the antioxidant response element (ARE) signaling pathway - cell viability counter screen (AID 743203; calls by dose curve; note: nearly all actives have a fitted effect of over 55% in size; note: potency is the fitted concentration of half-maximal effect)
Method in brief: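 CellSensor ARE-bla HepG2 cells, 2,000 per well, rested 5 hrs at 37C/5% CO2, then exposed to compound in DMSO for 16 hrs; viability read as CellTiter-Glo luminescence after 30 min at room temperature, in the reporter wells.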

[9] = qHTS assay to identify small molecule agonists of the peroxisome proliferator-activated receptor delta (PPARd) signaling pathway - cell viability counter screen (AID 743211); note: nearly all actives have a fitted effect of over 55% in size; note: potency is the fitted concentration of half-maximal effect
Method in brief: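 PPARd-bla HEK293H cells (UAS-beta-lactamase reporter) were treated with compounds for 17 h at 37 C. Viability was then read in the same wells by CellTiter-Glo luminescence after 30 min at room temperature.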

[10] = qHTS assay to identify small molecule antagonists of the peroxisome proliferator-activated receptor delta (PPARd) signaling pathway - cell viability counter screen (AID 743213); note: nearly all actives have a fitted effect of over 50% in size; note: potency is the fitted concentration of half-maximal effect
Method in brief: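 HEK293H cells with the PPARd UAS-bla reporter, co-treated 17 h at 37 C with compounds and L165041 (300 nM final), were lysed with CellTiter-Glo. Luminescence indicated viable cell content.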

[11] = biological target: Peroxisome proliferator-activated receptor delta (Homo sapiens) (UniProt Q03181); assay: qHTS assay to identify small molecule antagonists of the peroxisome proliferator-activated receptor delta (PPARd) signaling pathway (AID 743215; active = well fitted inhibition curve with a large enough effect in the signal ratio in the repeat runs, not every such curve was filed as active; the % refers to the signal ratio;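 note: cells stimulated with agonist L165041 at 300 nM final during compound exposure; series mostly up to about 62 µM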)
Peroxisome proliferator-activated receptor delta (Homo sapiens), sequence (Q03181 whole entry, looked up): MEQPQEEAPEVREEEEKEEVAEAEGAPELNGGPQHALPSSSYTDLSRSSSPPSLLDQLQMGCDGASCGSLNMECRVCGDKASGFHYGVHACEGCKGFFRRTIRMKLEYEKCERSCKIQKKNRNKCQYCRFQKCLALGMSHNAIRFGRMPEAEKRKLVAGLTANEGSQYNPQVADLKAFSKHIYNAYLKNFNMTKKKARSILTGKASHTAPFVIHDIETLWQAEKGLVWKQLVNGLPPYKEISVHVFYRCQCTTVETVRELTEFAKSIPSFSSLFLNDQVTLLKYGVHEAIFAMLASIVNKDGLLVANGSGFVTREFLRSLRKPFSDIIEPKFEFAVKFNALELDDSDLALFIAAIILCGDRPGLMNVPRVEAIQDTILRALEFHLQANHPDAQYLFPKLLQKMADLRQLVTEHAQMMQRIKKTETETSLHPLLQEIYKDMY
Method in brief: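 PPARd UAS-bla HEK293H cells were pre-incubated 5 h at 37 C, then given test compounds in DMSO plus agonist L165041 (300 nM final). After 17 h at 37 C, beta-lactamase FRET substrate was added; fluorescence read after 2 h at room temperature.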

[12] = biological target: Bile acid receptor (Homo sapiens) (UniProt Q96RI1); assay: qHTS assay to identify small molecule antagonists of the farnesoid-X-receptor (FXR) signaling pathway (AID 743217; active = well fitted inhibition curve with a large enough effect in the signal ratio in the repeat runs, not every such curve was filed as active; the % refers to the signal ratio; note: potency is the fitted concentration of half-maximal effect)
Bile acid receptor (Homo sapiens), sequence (Q96RI1 whole entry, looked up): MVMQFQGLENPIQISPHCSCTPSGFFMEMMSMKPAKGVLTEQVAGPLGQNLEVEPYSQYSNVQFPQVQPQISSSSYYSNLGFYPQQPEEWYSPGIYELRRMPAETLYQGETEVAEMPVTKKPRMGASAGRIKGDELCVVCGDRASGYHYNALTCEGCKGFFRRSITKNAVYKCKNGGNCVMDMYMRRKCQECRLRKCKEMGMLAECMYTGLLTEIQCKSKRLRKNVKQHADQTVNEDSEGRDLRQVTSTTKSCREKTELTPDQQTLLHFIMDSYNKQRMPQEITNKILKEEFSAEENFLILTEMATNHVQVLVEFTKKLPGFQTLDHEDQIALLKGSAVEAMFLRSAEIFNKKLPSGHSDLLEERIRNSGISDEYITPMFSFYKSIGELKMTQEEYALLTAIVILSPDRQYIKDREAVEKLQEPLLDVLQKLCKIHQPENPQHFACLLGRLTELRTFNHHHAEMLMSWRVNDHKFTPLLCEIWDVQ
Method in brief: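 FXR-UAS-bla HEK 293T cells pre-incubated 5 h at 37 °C, then exposed to compounds with chenodeoxycholic acid (50 uM final) for 16 h at 37 °C. Beta-lactamase reporter read by LiveBLAzer B/G FRET substrate fluorescence after 2 h at room temperature.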

[13] = biological target: Bile acid receptor (Homo sapiens) (UniProt Q96RI1); assay: qHTS assay to identify small molecule agonists of the farnesoid-X-receptor (FXR) signaling pathway (AID 743220; active = well fitted activation curve with a large enough effect in the signal ratio in the repeat runs, not every such curve was filed as active; the % refers to the signal ratio)
Method in brief: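 Beta-lactamase reporter under UAS control in GeneBLAzer FXR HEK 293T cells (5000/well) measured with LiveBLAzer FRET substrate after 2 h at room temperature. Compound exposure lasted 16 h at 37C.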

[14] = qHTS assay to identify small molecule antagonists of the farnesoid-X-receptor (FXR) signaling pathway - cell viability counter screen (AID 743221; active = well fitted cell-killing curve with a large enough effect in the repeat runs, not every such curve was filed as active; note: nearly all actives have a fitted effect of over 50% in size)
Method in brief: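 FXR-UAS-bla HEK 293T cells were treated with test compounds plus chenodeoxycholic acid (50 uM final) for 16 h at 37 C. Cell viability in the same wells was then read as CellTiter-Glo luminescence after 30 min at room temperature.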

[15] = qHTS assay for small molecule activators of the heat shock response signaling pathway - cell viability counter screen (AID 743209); note: nearly all actives have a fitted effect of over 50% in size; note: potency is the fitted concentration of half-maximal effect
Method in brief: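 CellSensor HSE-bla HeLa cells, plated overnight at 37 C/5% CO2, were exposed to compounds in DMSO for 5 h at 37 C. Viability was then read in the same wells by CellTiter-Glo luminescence after 30 min at room temperature.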

[16] = qHTS assay for small molecule activators of the heat shock response signaling pathway (AID 743210; active = well fitted activation curve with a large enough effect in the signal ratio in the repeat runs, with a control signal flat, not every such curve was filed as active; the % refers to the signal ratio;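 note: HeLa cells with beta-lactamase reporter driven by heat shock elements; series mostly up to about 63 µM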)
Method in brief: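 In HSE-bla HeLa cells, 5 h compound incubation (37 C) precedes addition of LiveBLAzer B/G substrate; after 2.5 h at room temperature, fluorescence intensity indicates reporter induction.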

[17] = biological target: Vitamin D3 receptor (Homo sapiens) (UniProt P11473); assay: qHTS assay to identify small molecule antagonists of the vitamin D receptor (VDR) signaling pathway (AID 743223; active = well fitted inhibition curve with a large enough effect in the signal ratio in the repeat runs, not every such curve was filed as active; the % refers to the signal ratio)
Vitamin D3 receptor (Homo sapiens), sequence (P11473 whole entry, looked up): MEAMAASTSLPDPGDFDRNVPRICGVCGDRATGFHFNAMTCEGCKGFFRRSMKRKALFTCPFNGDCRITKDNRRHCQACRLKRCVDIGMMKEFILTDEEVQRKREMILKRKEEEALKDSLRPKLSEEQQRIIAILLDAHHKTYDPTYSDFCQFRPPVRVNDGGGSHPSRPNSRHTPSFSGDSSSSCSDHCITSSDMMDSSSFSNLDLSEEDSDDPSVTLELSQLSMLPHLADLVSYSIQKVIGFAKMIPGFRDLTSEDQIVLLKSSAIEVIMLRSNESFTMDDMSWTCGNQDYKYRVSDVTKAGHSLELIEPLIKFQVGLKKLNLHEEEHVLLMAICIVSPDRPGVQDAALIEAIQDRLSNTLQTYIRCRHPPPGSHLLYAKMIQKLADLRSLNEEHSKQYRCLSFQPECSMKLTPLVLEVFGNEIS
Method in brief: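 VDR-bla cells were plated, incubated 4 h at 37C, then given compound and 1alpha,25-dihydroxyvitamin D3 (3 nM final). After 16 h at 37C, LiveBLAzer B/G FRET substrate was added for 2 h at room temperature and fluorescence read.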

[18] = biological target: Peroxisome proliferator-activated receptor delta (Homo sapiens) (UniProt Q03181); assay: qHTS assay to identify small molecule agonists of the peroxisome proliferator-activated receptor delta (PPARd) signaling pathway (AID 743212; calls by dose curve)
Method in brief: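 HEK293H UAS-bla reporter cells, human PPARd system; compounds delivered in DMSO after 5 h plating, then at 37 C. Beta-lactamase FRET read, 2 h RT substrate step.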

[19] = qHTS assay to identify small molecule agonists of the farnesoid-X-receptor (FXR) signaling pathway - cell viability counter screen (AID 743218); note: nearly all actives have a fitted effect of over 45% in size; note: potency is the fitted concentration of half-maximal effect
Method in brief: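 FXR-UAS-bla HEK 293T cells, plated 5 h at 37 C, were exposed to compounds for 16 h at 37 C. CellTiter-Glo was then added to the same wells as the bla readout; luminescence read after 30 min at room temperature.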

[20] = biological target: Vitamin D3 receptor (Homo sapiens) (UniProt P11473); assay: qHTS assay to identify small molecule agonists of the vitamin D receptor (VDR) signaling pathway (AID 743222; calls by dose curve)
Method in brief: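 VDR-bla cells were plated 4 h at 37C/5% CO2, then exposed to compounds in DMSO for 16 h. After LiveBLAzer B/G FRET substrate addition and 2 h at room temperature, beta-lactamase reporter fluorescence was read.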

Compound | Potency [1] | Potency [2] | Potency [3] | outcome [4] | Potency [5] | Potency [6] | Potency [7] | Potency [8] | Potency [9] | Potency [10] | outcome [11] | Potency [12] | outcome [13] | Potency [14] | Potency [15] | outcome [16] | outcome [17] | outcome [18] | Potency [19] | outcome [20]
CN(C)/N=N/c1nc[nH]c1C(N)=O | inactive | inactive | inactive | inactive | inactive | inactive | inactive | inactive | inactive | inactive | inactive | inactive | inactive | inactive |  |  |  |  |  | 
O=C(O)c1ccc(O)cc1 | inactive | inactive | inactive | inactive | inactive | inactive |  | inactive | inactive | inactive | inactive | inactive | inactive | inactive | inactive |  |  |  |  | 
CC1(C)O[C@@H]2C[C@H]3[C@@H]4C[C@H](F)C5=CC(=O)C=C[C@]5(C)[C@@]4(F)[C@@H](O)C[C@]3(C)[C@]2(C(=O)CO)O1 | inactive | inactive | inactive | inactive | inactive | inactive | inactive | inactive | inactive | inactive |  |  |  |  |  | inactive | inactive |  |  | 
C=C[C@@]1(C)CC(=O)[C@]2(O)[C@@]3(C)[C@@H](O)CCC(C)(C)[C@@H]3[C@H](O)[C@H](OC(C)=O)[C@@]2(C)O1 | inactive | inactive | inactive | inactive |  | inactive | inactive | inactive |  | 9.77 µM (active) |  |  |  |  | 24.5 µM (active) and inactive |  |  | inactive | 9.77 µM (active) and 8.41 µM (active) | inactive
C=CCNCC=C | inactive | inactive | inactive | inactive | inactive | inactive | inactive | inactive | inactive | inactive |  | inactive | inactive |  |  | inactive | inactive |  | inactive | inactive
CC(=O)OC(C)C | inactive | inactive | inactive | inactive | inactive | inactive | inactive | inactive | inactive | inactive | inactive | inactive | inactive | inactive |  |  | inactive | inactive |  | inactive
[O-]/[N+](=N\O)c1ccccc1 | inactive | 30.6 µM (active) | inactive | inactive | inactive | inactive |  | inactive | inactive | inactive | inactive |  |  | inactive | inactive | inactive | inactive | inactive |  | inactive
CC(=O)O[C@]1(C(C)=O)CC[C@H]2[C@@H]3C=C(Cl)C4=CC(=O)CC[C@]4(C)[C@H]3CC[C@@]21C | inactive | inactive | inactive |  |  |  |  |  | 48.9 µM (active) and inactive | inactive | inactive |  |  | inactive | inactive | inactive |  |  | inactive | 
Cc1ccc(N)c([N+](=O)[O-])c1 | inactive |  | inactive | inactive | inactive | inactive | inactive | inactive | inactive | inactive | inactive |  |  | inactive | inactive | inactive | inactive | inactive | inactive | inactive
CN(Cc1cnc2nc(N)nc(N)c2n1)c1ccc(C(=O)N[C@@H](CCC(=O)O)C(=O)O)cc1 | inactive |  | inactive |  |  |  | 9.7 nM (active) and 59.6 nM (active) | 6.1 nM (active) and 47.3 nM (active) |  |  |  | 0.376 µM (active) | inactive |  | inactive | inactive |  |  |  | 
O=[Se](O)O | inactive |  | 27.3 µM (active) and inactive |  |  | inactive | inactive | inactive | inactive | inactive | inactive |  |  | inactive |  | inactive |  | inactive | inactive | 
COc1ccc(-c2coc3cc(O)cc(O)c3c2=O)cc1 |  | 9.77 µM (active) and 9.69 µM (active) | inactive |  | inactive | inactive |  | inactive | inactive | inactive | inactive |  |  |  | inactive |  | inactive |  | inactive | inactive
CC/C=C\C/C=C\C/C=C\CCCCCCCC(=O)O | inactive | inactive | inactive |  |  | inactive | inactive and 34.4 µM (active) | inactive | inactive | inactive and 34.7 µM (active) |  | inactive | inactive | inactive | inactive |  | inactive |  |  | inactive
COC(=O)c1ccc(C)cc1 | inactive | inactive | inactive |  |  | inactive | inactive | inactive | inactive | inactive | inactive | inactive | inactive |  | inactive |  | inactive |  | inactive | inactive
c1ccc2cc3ccccc3cc2c1 | inactive |  | inactive | inactive | inactive | inactive | inactive | inactive | inactive | inactive | inactive | inactive | inactive | inactive | inactive |  | inactive | inactive |  | inactive
CCCCCC=O |  | inactive | inactive | inactive |  | inactive | inactive | inactive | inactive | inactive |  | inactive | inactive | inactive |  | inactive | inactive | inactive |  | inactive
O=C(CCCN1CCC(O)(c2ccc(Cl)cc2)CC1)c1ccc(F)cc1 | inactive | inactive | inactive |  |  | inactive |  | 54.5 µM (active) and inactive |  | 30.9 µM (active) and 21.1 µM (active) |  | inactive | inactive |  | inactive |  |  |  | 30.9 µM (active) and inactive | 
CCCN1C=CN(C)C1 | inactive | inactive | inactive |  |  | inactive | inactive | inactive | inactive | inactive | inactive | inactive | inactive | inactive |  |  | inactive |  |  | inactive
O=C(O)COCCN1CCN(C(c2ccccc2)c2ccc(Cl)cc2)CC1 (centres undefined) | inactive |  | inactive | inactive | inactive | inactive |  | inactive | inactive | inactive | inactive | inactive | inactive | inactive | inactive |  | inactive |  |  | inactive
CC1=CC(C)(C)Nc2ccccc21 | inactive |  | inactive | inactive | inactive | inactive | inactive | inactive | inactive | inactive | inactive |  |  | inactive |  |  |  |  | inactive | inactive
CN1CCOCC1 | inactive | inactive | inactive |  |  |  | inactive | inactive | inactive | inactive |  |  |  | inactive | inactive | inactive | inactive |  |  | inactive
ClC/C=C/CCl | inactive |  | inactive | inactive | inactive | inactive | 24.1 µM (active) and 24.5 µM (active) | inactive | inactive | inactive | inactive |  |  |  |  | inactive | inactive | inactive |  | inactive
